PubChem BioAssay AID1850 (Southern Research Specialized Biocontainment Screening …, 2009)
“And” between values parts separate entries of the source, which are not always exact repeats. Identical values can stand only once. The whole screen tested about 310,000 compounds, of which about 1,000 (0.32%) were called active. These entries were drawn from the full list. Results with a measured potency or affinity are listed apart. A number with no mark means an inactive call. How the calls were made is not given here.

Assay: PhoP regulon inhibitors, Salmonella typhi PhoP promoter GFP reporter, confirmatory (AID 1850);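 further: 0% = induced wells with vehicle and 100% = uninduced wells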
Conditions: fluorescence, 4 h, at 50 µM, stronger effect = higher value
Work on O=C1CSC(c2ccc3c(c2)OCO3)N1c1ccc(Oc2ccccc2)cc1 (stereo unspecified) yielded an inhibition of 7.07%.
c1ccc(CSc2ccc(-c3ccco3)nn2)cc1 showed an inhibition of 9.52%.
Fc1ccc(CSc2ccc(-c3ccco3)nn2)cc1 showed an inhibition of 6.93%.
In the case of C[C@]12CCC(=O)C=C1CC[C@@H]1C2CC[C@]2(C)C(=O)CCC12 (stereo partly specified), the inhibition is reported as -12.1%.
For O=[N+]([O-])c1ccc(N/N=C/c2ccccc2)c(F)c1, the inhibition was -8.42%.
O=C(CCc1nnc(Cc2ccc(-c3ccccc3)cc2)o1)NCCc1cccnc1 gave an inhibition of -5.62%.
O=C(Oc1c(Cl)cc(Cl)c2cccnc12)c1cccs1 showed an inhibition of 13.7%.
O=C(Oc1ccc(Cl)c2cccnc12)c1cccc([N+](=O)[O-])c1 showed an inhibition of -4.89%.
In the case of O=C(Oc1ccc(Cl)c2cccnc12)c1ccco1, the inhibition is reported as -5.73%.
Molecule O=C(Oc1cccc2cccnc12)c1cccc([N+](=O)[O-])c1 has an inhibition of 1.2%.
O=C(Nc1cccc(Cl)c1)c1ccc(=O)[nH]n1 gave an inhibition of 12.7%.
Molecule CC1CCC(NC(=O)c2nn(C)c3c2CS(=O)(=O)c2ccccc2-3)CC1 (stereo unspecified) has an inhibition of 5.03%.
In the case of COc1cccc(C(=O)NNC(=O)Cc2ccc(Cl)cc2)c1, the inhibition is reported as -3.92%.
With CSCCC(N=C(NS(=O)(=O)c1ccc(C)cc1)c1ccccc1)C(=O)O (stereo unspecified) the inhibition was -3.75%.
For CCC(C)(C)NC(=O)CN(C(=O)c1snc(C(N)=O)c1N)c1ccc2nc(C)sc2c1, the inhibition was -5.66%.
Molecule O=C(CCN1C(=O)C2C3C=CC(C3)C2C1=O)N1CCN(c2ccccc2F)CC1 (stereo unspecified) has an inhibition of 18.6%.
With COC(=O)CSc1nc2nc(-c3cccs3)cc(C(F)(F)F)c2c(=O)[nH]1 the inhibition was -1.37%.
CNC(=O)c1cc2c(cn1)[nH]c1ccccc12 gave an inhibition of 3.35%.
For CCOC(=O)c1cc2c(cn1)[nH]c1ccccc12, the inhibition was 9.76% and 5.1%.
For CCOC(=O)CCC(=O)Nc1ccc(S(=O)(=O)Nc2cc(OC)nc(OC)n2)cc1, the inhibition was -6.86%.
For Cc1cc(C)c2c3c(sc2n1)C(=O)N(C)CC(=O)N3, the inhibition was -4.13%.
Molecule C/C(N)=C(/C#N)C(=O)COC(=O)CCC1CCCC1 has an inhibition of 0.41%.
Work on N#CCC(=O)Nc1ccc(C(=O)N2CCN(c3ccccn3)CC2)cc1 yielded an inhibition of 14.2%.
Molecule CN(C)c1ccc(CN(Cc2ccco2)C(=O)c2ccco2)cc1 has an inhibition of -2.38%.
In the case of CS(=O)(=O)N1CCC(Oc2ccccc2C(=O)NC2CCCCCC2)CC1, the inhibition is reported as -17.3%.
CC(=O)c1cnc(Nc2cccc(C)c2)s1 gave an inhibition of -8.01%.
For Cn1c(CNC(=O)CNS(=O)(=O)c2ccc(Br)cc2)cc(=O)n(C)c1=O, the inhibition was -1.92%.
With CC(C)c1ccc(OCC(=O)NNC(=S)NC(=O)c2cccs2)c(Br)c1 the inhibition was -8.98%.
COc1ccc2oc(C(=O)OCC(=O)N(C)CC(=O)Nc3ccc(C)cc3)c(C)c2c1 showed an inhibition of 6.55%.
In the case of CC1CCN(C(=O)c2ccc([N+](=O)[O-])o2)CC1, the inhibition is reported as 5.43%.
With O=C(c1ccc([N+](=O)[O-])o1)N1CCN(Cc2ccccc2)CC1 the inhibition was -0.17%.
COc1ccc(C(=O)Nc2ccc(N3CCCC3)cc2)cc1 gave an inhibition of -0.89%.
COc1ccccc1NC(=O)COc1ccc(C(=O)OCC(=O)NC(C)(C)C)cc1OC gave an inhibition of -5.27%.
Work on COc1cc(/C=N/N=C(N)N)ccc1OCc1ccc(Cl)cc1 yielded an inhibition of 49.6%.
Work on NC(N)=N/N=C/c1ccc(Cl)cc1Cl yielded an inhibition of 14.2%.
Work on FCCCOc1ccc(/C=N/OCc2ccc(Cl)cc2Cl)cc1 yielded an inhibition of 14.7%.
Molecule Clc1ccccc1COc1ccc(/C=N/n2cnnc2)cc1 has an inhibition of -10.4%.
NC(N)=N/N=C/c1ccc(OCc2ccccc2)cc1 gave an inhibition of 17%.
COc1cc(/C=N/N=C(N)N)ccc1OCc1ccccc1Cl gave an inhibition of -7.28%.
CCCCCCCNC(=O)C1CC(=O)N(C)C(=Nc2ccc(OC)cc2)S1 (stereo unspecified) showed an inhibition of -2.09%.
Work on CCOc1cc(C(=O)OC(C)C(=O)Nc2ccc(S(N)(=O)=O)cc2)ccc1OCC(=O)N1CCOCC1 (stereo unspecified) yielded an inhibition of 8.2%.
CC(C)CN1C2CCCC1CC(NC(=O)c1ccc([N+](=O)[O-])cc1)C2 (stereo unspecified) gave an inhibition of 3.6%.
In the case of N/C(=N\NS(=O)(=O)c1ccccc1C(F)(F)F)c1ccccn1, the inhibition is reported as 2.11%.
In the case of COc1cccc(C(=O)Nc2c3c(nc4c2CCC4)CCCC3)c1, the inhibition is reported as -0.613%.
Work on CC(C)(C)C1CCC(C(=O)OCC(=O)N2CCN(C(=O)c3ccco3)CC2)CC1 (stereo unspecified) yielded an inhibition of -8.5%.
Molecule O=c1c(C=NCc2cccnc2)c(C(F)(F)F)[nH]n1-c1nc2ccccc2s1 has an inhibition of 2.08%.
Molecule COC(=O)C1=C(C)Nc2c(c(=O)n(C)c(=O)n2C)C1c1ccc(Cl)cc1 (stereo unspecified) has an inhibition of 0.17%.
In the case of CC(=O)c1sc(-c2ccccn2)nc1C, the inhibition is reported as 3.14%.
In the case of N=c1ccn2c(n1)O[C@H]1[C@@H](CO)[C@H](O)O[C@H]12, the inhibition is reported as 2.95%.
CCOC(=O)c1cn(-c2ccc(F)c(F)c2)c2c(F)c(F)c(F)c(F)c2c1=O gave an inhibition of -9.71%.
COC(=O)c1ccc(C)c(NC(=S)NCc2ccc(Cl)cc2)c1 showed an inhibition of -7.26%.
Molecule COC(=O)c1cc(NC(=S)NCc2ccc(Cl)cc2)cc(C(=O)OC)c1 has an inhibition of -2.32%.
O=C(Nc1ccccc1)O/N=C(\c1ccccc1)c1ccccn1 gave an inhibition of -16.2%.
With Cc1ccc[n+](CC(=O)Nc2ccc([N+](=O)[O-])cc2)c1 the inhibition was 6.66%.
Cc1cccc[n+]1CC(=O)Nc1ccc([N+](=O)[O-])cc1 gave an inhibition of 1.95%.
For N#Cc1ccccc1NC(=O)CSc1nnc(-c2ccccc2)n1-c1ccccc1, the inhibition was 0.92%.
COc1ccc2c(c1OC)C(=O)N(c1ccccc1)C2=O gave an inhibition of 9.99%.
COc1ccc2c(c1OC)C(=O)N(c1ccc(O)cc1)C2=O showed an inhibition of -3.53%.
Work on CCN(C(=S)NCc1ccccc1)c1ccccc1 yielded an inhibition of -2.51%.
Cc1c(NC(=O)C(=O)/C=C(\O)c2ccc(Cl)cc2)c(=O)n(-c2ccccc2)n1C gave an inhibition of -8.97%.
Cc1cc(C)nc(N/N=C/c2ccccc2)n1 showed an inhibition of -1.28%.
Work on O=C(N/N=C/c1ccncc1)c1cccs1 yielded an inhibition of -16.1%.
For Cc1ccc(/C=N/NC(=O)c2cccs2)s1, the inhibition was -3.78%.
Work on O=C(N/N=C/c1ccc(Br)s1)c1cccs1 yielded an inhibition of 5.12%.
For O=C(N/N=C/c1ccccn1)c1ccc(Br)cc1, the inhibition was 8.46%.
Molecule O=C(N/N=C/c1ccccn1)c1ccncc1 has an inhibition of 10.1%.
For O=C(N/N=C/c1ccccn1)c1ccco1, the inhibition was 8.62%.
CC(C)NC(=O)NC(=O)COC(=O)CCOc1ccccc1 showed an inhibition of 1.53%.
With O=C(CC1(CC2=NS(=O)(=O)c3ccccc3N2)CCCC1)NCCc1ccccc1 the inhibition was -20.4%.
With O=C(NCC1CC1)c1cc(-c2ccccc2)nn1CC1CC(c2cccc([N+](=O)[O-])c2)=NO1 (stereo unspecified) the inhibition was 4.4%.
In the case of Cc1ccc(Cl)cc1N1CCN(S(=O)(=O)c2c(C)[nH]c(=O)[nH]c2=O)CC1, the inhibition is reported as 8.84%.
Work on C=CCNC(=S)N1CCN(c2cc3c(cc2F)c(=O)c(C(=O)O)cn3CC)CC1 yielded an inhibition of -3.14%.
For CCn1cc(C(=O)O)c(=O)c2cc(F)c(N3CCN(C(=S)NC(=O)c4c(OC)cccc4OC)CC3)cc21, the inhibition was 3.3%.
Work on Cn1nnnc1SCC(=O)NCCCc1ccccc1 yielded an inhibition of 0.19%.
In the case of Cc1cccc(NC(=O)COC(=O)Cc2c[nH]c3ccccc23)c1C, the inhibition is reported as -3.69%.
For O=C(NC(=S)NCc1cccnc1)c1cc(Br)ccc1Cl, the inhibition was -7.31%.
O=C(COc1ncnc2ccccc12)NCC1CCCO1 (stereo unspecified) showed an inhibition of 7.4%.
Work on Cc1cc(S(=O)(=O)Nc2cccc([N+](=O)[O-])c2)c(C)s1 yielded an inhibition of -6.89%.
O=C(NNS(=O)(=O)c1ccccc1[N+](=O)[O-])c1cccc([N+](=O)[O-])c1 gave an inhibition of -5.01%.
Cc1occc1C(=O)NC(C)C12CC3CC(CC(C3)C1)C2 (stereo unspecified) gave an inhibition of 2.3%.
Molecule CCC1(CC)Cc2ccccc2C(CC(=O)N2CCOCC2)=N1 has an inhibition of -0.09%.
COc1ccc(/C=C/C(=O)c2cc(Cl)cc(Cl)c2O)c(OC)c1 gave an inhibition of 1.28%.
With O=c1[nH][nH]c(-c2ccccc2O)c1C(C[N+](=O)[O-])c1ccccc1 (stereo unspecified) the inhibition was 10.2%.
Molecule Cc1ccc(C(C[N+](=O)[O-])c2c(-c3ccccc3O)[nH][nH]c2=O)cc1 (stereo unspecified) has an inhibition of 3.54%.
Cc1ccc2c(C)c(C(=O)Nc3cccnc3)oc2c1 gave an inhibition of -1.18%.
CCN(CC)S(=O)(=O)c1ccc(/C=C/C(=O)Nc2ccc(Br)cc2F)cc1 showed an inhibition of -3.09%.
For c1ccc2c(Nc3ccc4c(c3)OCCO4)c3c(nc2c1)CCC3, the inhibition was 19.5%.
Work on Cc1ccc2nc3c(c(Nc4ccccc4)c2c1)CCC3 yielded an inhibition of 1.9%.
Work on c1ccc(Nc2c3c(nc4ccccc24)CCC3)cc1 yielded an inhibition of -12.1%.
c1ccc2c(Nc3ccc4c(c3)OCCO4)c3c(nc2c1)CCCC3 showed an inhibition of -7.16%.
CC(=O)c1ccc(Nc2c3c(nc4ccccc24)CCCC3)cc1 showed an inhibition of -0.46%.
With COc1cc(Nc2c3c(nc4ccccc24)CCC3)cc(OC)c1OC the inhibition was -13.8%.
In the case of COc1ccc(Nc2c3c(nc4ccc(C)cc24)CCC3)cc1, the inhibition is reported as 26.7%.
With N#Cc1cccc(Nc2c3c(nc4ccccc24)CCC3)c1 the inhibition was -6.96%.
In the case of O=C(O)C1C2CCC(C2)C1C(=O)N1CCCC1 (stereo unspecified), the inhibition is reported as 6.43%.
For COc1ccc(S(=O)(=O)N(C)CC(=O)NCCC2=CCCCC2)cc1OC, the inhibition was 9.61%.
